Reference: ChEMBL document CHEMBL1157539, “Thousands of chemical starting points for antimalarial lead identification” (Nature, 2010)
“And” between values parts separate entries of the source, which are not always exact repeats. Equal entries are not always repeated.

Experiments:
Type in all cases: functional
[1] = tested on: Plasmodium falciparum; assay: GSK_TCMDC: Inhibition of Plasmodium falciparum 3D7 in whole red blood cells, using parasite LDH activity as an index of growth. Test compounds present at 2uM
[2] = tested on: Plasmodium falciparum; assay: GSK_TCMDC: Inhibition of Plasmodium falciparum Dd2 in whole red blood cells, using parasite LDH activity as an index of growth. Test compounds present at 2uM
[3] = tested on: HepG2; assay: GSK_TCMDC: Percent inhibition of human HepG2 cell line. Test compounds present at 10uM.

SMILES	Inhibition [1]	Inhibition [2]	Inhibition [3]
O=C(Nc1cc(C(F)(F)F)cc(C(F)(F)F)c1)NC1CCC(CN2CCC(c3c[nH]c4ccccc34)CC2)CC1 (stereo not drawn)	97% and 100%	98% and 72%	–
CCCCCCCn1c(=O)c(C(=O)Nc2c(C)cccc2C)c(O)c2ccccc21	90%	42%	6%
COC(=O)/C=C/c1ccc(CC(C)NCC(O)c2cccc(Cl)c2)cc1 (stereo not drawn)	99%	73%	2%
CN1CC(c2ccc(Cl)c(Cl)c2)OC1=N.I (stereo not drawn)	99%	3%	–
Br.CCOC(=O)c1ccc(CC(C)NCC(O)c2cccc(C(F)(F)F)c2)cc1 (stereo not drawn)	100%	98%	5%
O=C(NCc1ccc(S(=O)(=O)N2CCC(CN3CCC(c4c[nH]c5ccccc45)CC3)CC2)s1)c1ccccc1	92%	21%	32%
CC(Cc1ccc(OCCCCOc2ccccc2)cc1)NCCCN1CCOCC1 (stereo not drawn)	98%	78%	98%
N=C(N)NC(=O)Nc1ccc([N+](=O)[O-])c(Cl)c1	90%	12%	–
CCN(CC)CCCC(C)Nc1ccnc2cc(Cl)ccc12.O=P(O)(O)O.O=P(O)(O)O (stereo not drawn) [CHLOROQUINE PHOSPHATE]	100%	–	–
CN(c1cc(NC(=O)c2cccs2)ccn1)C1CCN(Cc2cccc(F)c2)CC1.O=C(O)C(F)(F)F	94%	95%	0%
CCC(C)(C)NC(C)C(O)c1ccc(C(F)(F)F)cc1.Cl (stereo not drawn)	97%	90%	–
Cc1[nH]c2c(C)cc(NS(C)(=O)=O)cc2c1C1CCN(CC2CCN(C(=O)/C=C/c3ccc(Cl)c(Cl)c3)CC2)CC1	100%	99%	33%
CCCc1c(C(=O)NC2CCC(CN3CCC(c4c[nH]c5ccccc45)CC3)CC2)cnn1-c1c(Cl)cc(Cl)cc1Cl (stereo not drawn)	100%	49%	41%
O=C(NC1CCC(CN2CCC(c3c[nH]c4ccccc34)CC2)CC1)c1ccc(-c2ccccc2[N+](=O)[O-])o1 (stereo not drawn)	100%	34%	24%
O=C(/C=C/c1ccccc1O)NC1CCC(CN2CCC(c3c[nH]c4ccccc34)CC2)CC1 (stereo not drawn)	100%	45% and 73%	11% and 22%
CC(Cc1ccc(OCc2ccccc2)cc1)NCC(O)c1cccc(Cl)c1 (stereo not drawn)	99%	99%	50%
O=C(/C=C/c1ccc(Cl)c(Cl)c1)N1CCC(CN2CCC(c3c[nH]c4ccccc34)C(O)C2)CC1 (stereo not drawn)	99%	14%	37%
CO/C=C(/C(=O)OC)c1ccccc1Oc1cc(Oc2ccccc2C#N)ncn1 [AZOXYSTROBIN]	98%	98%	7%
CC[C@H]1CN2CC[C@H]1C[C@H]2[C@H](O)c1cc(N2CCCC(CO)C2)nc2ccc(OC)cc12 (stereo partly drawn)	100%	99%	11%
CC(Cc1ccc(Oc2ccccc2)cc1)NCC(O)c1cccc(C(F)(F)F)c1 (stereo not drawn)	98%	99%	16%

SMILES	Inhibition [1]	Inhibition [2]	Inhibition [3]
CCCCCCC(C)(C)c1cc(O)c2c3c(c(=O)oc2c1)CCN(Cc1ccccc1)C3.Cl	100%	99%	3%
COc1ccc(CCNCc2ccc3nc(N)c(C)cc3c2)cc1.Cl	100%	15%	0%
O=C(/C=C/c1ccc(Cl)c(Cl)c1)NCCCCCN1C2CCC1CC(c1c[nH]c3ccc(O)cc13)C2 (stereo not drawn)	100% and 91%	0% and 20%	9% and 26%
COC(=O)c1ccc(CC(C)NCC(O)c2ccc3ccc4ccccc4c3c2)cc1.O=C(O)/C=C/C(=O)O (stereo not drawn)	100%	97%	21%
O=C(/C=C/c1ccc(Cl)c(Cl)c1)NC1CCC(CN2CCC(c3c[nH]c4cc(C(F)(F)F)ccc34)CC2)CC1 (stereo not drawn)	100% and 98%	38% and 85%	–
CCC1=C[C@@H]2CN(C1)Cc1c([nH]c3ccccc13)[C@@](C(=O)OC)(c1cc3c(cc1OC)N(C)[C@H]1[C@@](O)(C(=O)OC)[C@H](O)[C@]4(CC)C=CCN5CC[C@]31[C@@H]54)C2.O=S(=O)(O)O	98%	99%	–
COc1cccc(CC(C)NCC(O)c2cccc(Cl)c2)c1.Cl (stereo not drawn)	85%	76%	7%
Cc1[nH]c2ccc(O)cc2c1C1CCN(CC2CCN(C(=O)/C=C/c3ccc(Cl)c(Cl)c3)CC2)CC1	99%	99%	23%
CC(=O)C1(c2ccccc2)CCN(CCC(NC(=O)c2cc(C(F)(F)F)cc(C(F)(F)F)c2)c2ccc(Cl)c(Cl)c2)CC1.Cl (stereo not drawn)	91%	82%	9%
C#CCOc1ccc(CC(C)NCC(O)c2cccc(C(F)(F)F)c2)cc1 (stereo not drawn)	93% and 90%	84% and 74%	–
COC(=O)CN(C(=O)/C=C/c1ccc(Cl)c(Cl)c1)C1CCC(CN2CCC(c3c[nH]c4ccccc34)CC2)CC1 (stereo not drawn)	100%	69%	31%
CC[C@H]1CN2CC[C@@H]1C[C@H]2[C@H](O)c1cc(N2CCC(C(N)=O)CC2)nc2ccc(OC)cc12	99%	9%	17%
COc1ccc(C(=O)c2ccc3[nH]cc(C4=CCN(C)CC4)c3c2)cc1	88%	55%	–
CN1CC=C(c2c[nH]c3ccc(C(=O)c4nccs4)cc23)CC1	89%	73%	–
CC(Cc1ccc(OCCCCOc2ccccc2)cc1)NCCC1CCCN1C (stereo not drawn)	99%	98%	100%
CN1CC=C(c2csc3ccc(NC(=O)Nc4ccc(-c5ccncc5)c(Cl)c4)cc23)CC1	100%	100%	10%
CC[C@H]1CN2CC[C@H]1C[C@H]2[C@H](O)c1cc(-c2ccccc2C(F)(F)F)nc2ccc(OC)cc12.Cl	98%	99%	0%
Cc1cc2cc(CNCCc3ccccc3Br)ccc2nc1N.Cl	98%	91%	31%
CC(Cc1ccc(C2=CCNCC2)cc1)NCC(O)c1cccc(C(F)(F)F)c1.Cl (stereo not drawn)	89%	0%	27%
COc1ccc(C(=O)C2CC2CN2CC=C(c3c[nH]c4cccc(Br)c34)CC2)cc1.O=C(O)C(F)(F)F (stereo not drawn)	88%	67%	32%

SMILES	Inhibition [1]	Inhibition [2]	Inhibition [3]
O=C(NC1CCC(CN2CCC(c3c[nH]c4ccccc34)CC2)CC1)c1cn(Cc2ccccc2)c2ccccc12 (stereo not drawn)	91%	48%	84%
CC(=O)Nc1ccc(CN2CCC(N(C)c3ccc(NC(=O)c4cccc(C)c4)cc3)CC2)cc1.O=C(O)C(F)(F)F	91%	50%	0%
CC[C@H]1C[N+]2([O-])CC[C@@H]1C[C@H]2[C@H](O)c1cc(-c2ccccc2)nc2ccc(OC)cc12	99%	97%	0%
S=C(Nc1ccc2c(c1)OCCO2)NC1CCC(CN2CCC(c3c[nH]c4ccccc34)CC2)CC1 (stereo not drawn)	96% and 92%	1% and 7%	31% and 32%
O=C(Nc1ccc(CN2CCC(c3c[nH]c4ccc(O)cc34)CC2)cc1)c1ccc(-c2ccccc2)cc1	100%	100%	33%
CC[C@H]1CN2CC[C@@H]1C[C@H]2[C@H](O)c1cc(N2CCSCC2)nc2ccc(OC)cc12	99%	98%	2%
Cc1ccc(CC(C)NC[C@H](O)c2cccc(Cl)c2)cc1.Cl (stereo partly drawn)	96%	47%	15%
CN(c1cc(NC(=O)c2ccc(F)cc2)ccn1)C1CCN(Cc2cccc(F)c2)CC1.O=C(O)C(F)(F)F	100%	97%	13%
CCOc1ccc2nccc([C@@H](O)[C@@H]3C[C@@H]4CCN3C[C@@H]4CC)c2c1 [ETHYLHYDROCUPREINE]	99%	51%	1%
C/C=C1\CN2CC[C@H]1C[C@H]2[C@H](O)c1ccnc2ccc(OC)cc12.O=S(=O)(O)O	99%	61%	0%
CC(Cc1ccc(OCCCCOc2ccccc2)cc1)NCCc1ccccc1Cl (stereo not drawn)	97%	58%	100%
O=C(C=Cc1ccc(-c2ccccc2)cc1)NC1CCC(CN2CCC(c3c[nH]c4ccccc34)CC2)CC1 (stereo not drawn)	100%	85% and 98%	97% and 43%
CC[C@H]1CN2CC[C@H]1C[C@H]2C(O)c1cc(OC)nc2ccccc12 (stereo partly drawn)	100%	98%	0%
CCCCCC(C)C(C)c1cc(O)c2c3c(c(=O)oc2c1)CN(Cc1ccccc1)CC3.Cl (stereo not drawn)	99%	47%	4%
C[C@@H]1C[C@@H]([C@H](O)CC2CC(=O)NC(=O)C2)C(=O)[C@@H](C)C1 [CYCLOHEXIMIDE]	96%	87%	46%
Cc1ccc2c(C3=CCN(CCCCC4(C)C(=O)Nc5c(F)cccc54)CC3)c(C)[nH]c2c1 (stereo not drawn)	95%	89%	5%
CC(=O)Nc1ccc(OCCN(CC(C)(C)C)c2ccc(C#N)c(C(F)(F)F)c2)c(Cl)c1	87%	93%	0%
CC(Cc1ccc(-c2nc3ccccc3[nH]2)cc1)NCC(O)c1cccc(C(F)(F)F)c1 (stereo not drawn)	97%	90%	33%
